Screening results deposited in PubChem by National Center for Advancing Translational Sciences (NCATS).
An excerpt weighted towards active compounds, which were near 4.1% of everything screened.
Ub-GFP proteasome: Ubiquitin-GFP Assay | Ubiquitin-GFP reporter cells, proteasome inhibition, GFP fluorescence; response scale: untreated = 0%, 10 µM MG-132 = 100% | Potency, µM (series often up to 45.9 µM), inactives show top-dose activation (GFP accumulation), most hits filed as activators | 67,000 tested, under 10 active; active = well fitted activation curve with a large enough effect, not every such curve was filed as active; inconclusive = small, poorly fitted or top-dose-only effect, or another doubt; inactive = no such curve, though single readings can be large or run the other way
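Proteasome blockade was scored as a rise in GFP-expressing U2OS cells carrying a ubiquitin(G76V)-GFP construct, imaged after 4 hr compound treatment at 37 °C across a 46 uM–2.9 nM series.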
HEK293 cAMP cs: qHTS Assay for Agonists of the Thyroid Stimulating Hormone Receptor: Activators of Intracellular cAMP Concentrations in Parental HEK 293. parental HEK293 CNG cAMP sensor, membrane potential fluorescence. Potency, µM (titrated, usually from 57.1 µM), without a hit: at the top dose activation, most hits filed as activators. 73,000 tested, 2.5% active; note: % of control where 0% means no effect; nearly all actives have a fitted effect of over 55% in size
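Parental HEK 293 cells stably expressing a modified CNG channel (no TSHR) report cAMP rise as membrane depolarization. Membrane potential dye with 100 uM RO 20-1724 was loaded for 60 min at room temperature, then compound added for 30 min; fluorescence read at 590 nm.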
GBA mod: Glucocerebrosidase; Potency, µM; purified enzyme, resorufin glucoside fluorescence (screen aimed at inhibitors), 20 min; 48,000 tested, 1.1% active; AID 360, 2006; in the data active = potency below about 15 µM; inconclusive = mostly about 16 µM to 33 µM;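 note: the screen sought inhibitors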
Target sequence (P04062 whole entry, looked up): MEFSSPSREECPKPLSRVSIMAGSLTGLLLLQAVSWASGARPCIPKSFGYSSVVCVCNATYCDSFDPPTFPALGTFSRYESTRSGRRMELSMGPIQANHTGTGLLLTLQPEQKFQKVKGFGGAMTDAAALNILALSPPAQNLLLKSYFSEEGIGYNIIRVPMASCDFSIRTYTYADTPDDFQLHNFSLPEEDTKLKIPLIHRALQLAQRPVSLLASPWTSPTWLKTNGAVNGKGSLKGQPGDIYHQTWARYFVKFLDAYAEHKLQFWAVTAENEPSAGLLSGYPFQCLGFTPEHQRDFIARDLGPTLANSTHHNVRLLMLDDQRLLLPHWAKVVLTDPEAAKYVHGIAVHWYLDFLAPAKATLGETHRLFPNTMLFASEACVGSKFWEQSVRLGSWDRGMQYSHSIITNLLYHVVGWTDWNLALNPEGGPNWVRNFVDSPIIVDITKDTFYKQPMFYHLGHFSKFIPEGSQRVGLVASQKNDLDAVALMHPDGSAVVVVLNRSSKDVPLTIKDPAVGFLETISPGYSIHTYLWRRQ
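Normal human glucocerebrosidase (0.2 nM final) was assayed with resorufin β-D-glucopyranoside (30 uM final) in 50mM citric acid/KH2PO4, 10mM sodium taurocholate, 0.01% tween-20, pH 5.9. Compounds were titrated; fluorescence (Ex 548, Em 600) read after 20 min at RT.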
USP2a inh: qHTS Assay for Inhibitors of Ubiquitin-specific Protease USP2a. Ubiquitin carboxyl-terminal hydrolase 2 (Homo sapiens), O75604. USP2a enzymatic assay, qHTS inhibition. Potency, µM (series often up to 38.3 µM), without a hit: top-dose activity change, negative = inhibition, actives largely listed as inhibitors. 60,000 tested, 0.1% active; note: nearly all actives have a fitted effect of over 60% in size
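20 nM USP2 core + cpd, 30 min RT; add 20 nM Ub-PLA2/20 uM NBD C6-HPC; read Ex460/Em535 at 0 h and 2.5 h. Normalized to NEM; qHTS curve fit/classification.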
TSHR agonist: qHTS Assay for Agonists of the Thyroid Stimulating Hormone Receptor. Thyrotropin receptor (Homo sapiens), P16473. HEK293-CNG-TSHR cells (CNG channel as cAMP sensor), membrane potential dye, cAMP. Potency, µM (titrated, usually from 57.1 µM), for the others: at the highest dose activation, usual class: activators. 73,000 tested, 0.48% active; active = well fitted activation curve with a large enough effect in the main read-out, with a control signal flat, not every such curve was filed as active; inconclusive = small, poorly fitted or top-dose-only effect, or a change in a side signal; inactive = no such curve, though single readings can be large or run the other way; % of control where 0% means no effect;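 note: the control signal comes from parental cells without the receptor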
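cAMP rise detected as CNG-channel membrane depolarization by fluorescent dye (emission 590 nm), 30 min after compound, following 60 min dye loading containing 100 uM RO 20-1724 at room temperature. Cells: TSHR/CNG HEK 293, with parental CNG HEK 293 as control.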
PK Bst: Pyruvate Kinase; purified pyruvate kinase, luminescence ATP production; ribose 5-phosphate activator present at AC10; Potency, µM; 51,000 tested, 1.2% active; AID 361, 2006; in the data active = potency below about 11 µM; inconclusive = mostly about 12 µM to 25 µM;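 the screen sought inhibitors and activators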;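 note: scaled between full activation by ribose 5 phosphate and full inhibition by luteolin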
Starred values were filed as active, the others as inactive; i = inactive; u = inconclusive; x = no result shown; ! = repeats disagree; [ ] = another dose, or the depositor's remark. Unless noted, calls come from the whole dose curve; as a rule, active = well fitted curve in the direction sought with a large enough effect; inconclusive = small, poorly fitted or top-dose-only effect, or another doubt; inactive = no such curve, though single readings can be large; an effect the other way counts as inactive or inconclusive. Potency is the fitted concentration of half-maximal effect.

SMILES | Ub-GFP proteasome | HEK293 cAMP cs | GBA mod | USP2a inh | TSHR agonist | PK Bst
O=C(c1cc(-c2ccc3c(c2)OCO3)on1)N1CCN(c2ccc(F)cc2)CC1 | 5% | 32µM* | >77 | -15% | u | >57
CN1/C(=C\C(=O)C(F)F)C(C)(C)c2ccccc21 | 0% | 32µM* | x | 0% | u | x
O=C(Nc1ccccc1)c1cccc(-c2nnc(-c3ccccc3)o2)c1 | -1% | 32µM* | >77 | -7% | u | >57
COc1ccccc1/C=c1\sc2nc(-c3cccs3)nn2c1=O | -7% | -1% | >77 | 14% | -5% | >57
CCC(C)(C(=O)NC1CCCC1)N(Cc1cccs1)C(=O)Cc1cccs1 (centres undefined) | 11% | 2.5µM* | >77 | 14% | u | >57
Cc1ccc(Nc2ncnc3nc[nH]c23)cc1Cl | -4% | 25µM* | x | x | u | x
O=C(c1csc2c1CCCC2)N1CCN(c2ncccn2)CC1 | 6% | 19% | >77 | 11% | 15% | x
Cc1ccc(-n2c(SCC(=O)Nc3ccc4c(c3)OCO4)nnc2-c2cccs2)cc1 | -1% | u | 9.3* | 21% | u | >57
CN(C)c1ccc(-c2ccc3ncnc(-n4ccnc4)c3c2)cc1 | 16% | -20% | x | 107% | -4% | x
CCn1c(=O)c(=O)[nH]c2cc(C(=O)NC3CCCc4ccccc43)ccc21 (centres undefined) | 4% | 6% | x | 19% | 8% | i
O=c1c(-c2cccs2)nc2cncnc2n1-c1ccccc1 | 4% | 25µM* | x | 194% | u | x
CC1CCCCN1CCNc1nc(=S)[nH]c2ccccc12 (centres undefined) | 14% | 10% | x | 5% | 12% | >57
CN(c1ccccc1)C(c1ccc(F)cc1)c1nnnn1C1CCCC1 (centres undefined) | 3% | 13µM* | >77 | -14% | u | >57
CCOC(=O)c1c(C)c(C(=O)Nc2cc(F)ccc2F)c(C)n1C | 12% | 7.9µM* | >77 | 10% | u | >57
CS(=O)(=O)Nc1cccc(-c2nc(NCc3ccccc3)c3ccccc3n2)c1 | 5% | 25µM* | x | u | u | x
O=c1c(-c2cccs2)nc2cnc(N3CCNCC3)nc2n1C1CC1 | -4% | -15% | x | 212% | -7% | x
Cc1cc(C)cc(N(CC(=O)O)S(=O)(=O)c2cccnc2)c1 | -12% | -1% | x | x | 4% | x
c1ccc(Cn2nnc3c(N4CCCC4)ncnc32)cc1 | -3% | u | >77 | -2% | u | >57
CCCCNC(=O)c1sc2nc(C)cc(COC)c2c1-n1cccc1 | 7% | 16µM* | >77 | -16% | u | >57
COc1ccccc1NC(=O)CN1CCN(c2ccccc2F)CC1 | -2% | 25% | >77 | 3% | 12% | >57
Cc1ccc(S(=O)(=O)CC(=O)Nc2ccc(S(=O)(=O)Nc3onc(C)c3C)cc2)cc1 | 10% | -2% | >77 | -4% | 3% | >57
O=C(NCc1ccco1)C(c1ccco1)N(CCc1ccccc1)C(=O)Cn1nnc2ccccc21 (centres undefined) | -2% | 16µM* | >77 | 36% | u | >57
CCOc1ccccc1NC(=O)N1CCCC1C(=O)Nc1ccc(-n2cnnn2)c(C)c1 (centres undefined) | -1% | -2% | x | 30% | 20µM* | >57
NCCC[C@@H](CC(=O)N[C@@H]1CCCC[C@H]1C(=O)N[C@H](CC(=O)N[C@@H](CCC(=O)O)CC(=O)O)Cc1c[nH]c2ccccc12)NC(=O)C[C@H](Cc1c[nH]c2ccccc12)NC(=O)[C@@H]1CNCC[C@H]1N | x | 16% | x | x | x | x
OCCNc1ncnc2c1ncn2[C@@H]1O[C@@H](CO)[C@H](O)[C@@H]1O | -3%[9.17 µM] | -9%[11.4 µM] | x | x | 5%[11.4 µM] | x
SMILES | Ub-GFP proteasome | HEK293 cAMP cs | GBA mod | USP2a inh | TSHR agonist | PK Bst
Cc1cc(Cl)ccc1OCC(=O)Nc1ccccc1N1CCOCC1 | -1% | u | >77 | -8% | u | >57
CC(=O)c1c(C)n(C)c2ccc(OC(=O)c3ccco3)cc12 | -7% | -14% | >77 | 12% | 13% | 8.4*
COc1ccccc1N1CCN(C(c2cccs2)c2nnnn2C2CCCC2)CC1 (centres undefined) | 0% | 13µM* | >77 | 19% | u | >57
Cn1c(=NC(=O)C2CCN(S(=O)(=O)c3cccs3)CC2)sc2ccccc21 | 4% | 14% | >77 | 1% | 25µM* | >57
COC(=O)c1c(NC(=O)c2ccco2)sc(C)c1C | -4% | 26% | i | 10% | x | >57
CCCCCCCCCCCCCCCC(=O)O[C@H](CC(=O)O)C[N+](C)(C)C | -5% | u | x | 21% | u | x
COC(=O)[C@@]1(Cc2ccccc2)[C@H]2c3cc(C(=O)N4CCCC4)n(Cc4ccc(O)c(OC)c4)c3C[C@H]2CN1C(=O)c1ccccc1 | x | 1µM* | x | x | u | x
Cc1ccc(N(Cc2ccco2)C(=O)c2cccc(S(=O)(=O)N(C)C)c2)cc1 | -6% | 20% | x | 3% | 20µM* | >57
Cc1oc(-c2nc3ccccc3n2C)cc1C(=O)c1ccccc1 | 13% | 25µM* | >77 | 13% | u | 3.4*
CCCC/C=C/C(NC(=O)c1ccc(-c2ccccc2)cc1)c1ccccc1 (centres undefined) | x | 14% | x | x | 13% | x
COc1ccc(-c2nc(CS(=O)(=O)CC(=O)NCCc3cc(OC)ccc3OC)c(C)o2)cc1 | -9% | 25µM* | >77 | 24% | u | >57
CCN1CCN(c2cc(C)c3cc(NC(=O)c4cnccn4)ccc3n2)CC1 | 1% | 5% | x | x | -3% | x
Cc1cc(C)c(C)c(S(=O)(=O)NCCC(=O)O)c1C | x | -7% | x | x | -4% | x
CSc1nnc2n(-c3ccccc3)c(=O)c3c4c(sc3n12)CCC4 | 2% | 5% | >77 | 7% | 4% | 2.8*
Cc1cccc(CNc2ccnc(-c3ccc(C(=O)N(C)C)cc3)n2)c1 | 13% | 16% | x | 28% | x | x
CCOC(=O)CCN(Cc1cccs1)S(=O)(=O)c1ccc(F)cc1 | 0% | 13µM* | >77 | 8% | u | >57
COc1ccc(-c2cc(C(=O)N/N=C/c3ccc(OC)c(OC)c3)[nH]n2)cc1 | x | -2% | x | x | -1% | x
Cc1ccc(S(=O)(=O)Oc2cc(N)c3c(n2)CCC3)cc1 | -15%[9.17 µM] | 0%[11.4 µM] | x | x | 9%[11.4 µM] | x
CC(C)Oc1cc(O)c2c(c1)OCC=C2CCC(=O)O | 1%[9.17 µM] | 5%[11.4 µM] | x | x | 5%[11.4 µM] | x
c1ccc(Nc2ncnc3c2oc2ccccc23)cc1 | 2% | u | >77 | 2% | u | 5.4*
COc1cc(OC)c(/C=C2/C(=O)Nc3ccccc32)c(OC)c1 | -3% | -6% | x | 1% | 15% | x
O=C(CSc1nnc(-c2ccco2)n1Cc1ccccc1)c1ccccc1 | 1% | 19% | >77 | 25% | 3%[11.4 µM] | >57
COc1ccc(CNC(=O)c2cc(-c3ccccc3OC)on2)cc1 | 6% | 13% | 11* | -7% | 6%[11.4 µM] | >57
CS(=O)(=O)N1CCC2(CCN(c3ccccn3)CC2)CC1 | -4% | u | x | 14% | u | x
COc1ccccc1NC(=O)Cn1nc(C(F)(F)F)c2c1CCCC2 | 5% | 20µM* | >77 | -3% | u | >57
